# Source: PubChem (National Center for Advancing Translational Sciences (NCATS))
# Pf growth 48h = P. falciparum growth inhibition at 48 hours (one generation) | P. falciparum luciferase growth in erythrocytes, 48 h | Potency, µM (highest dose often 28.7 µM), inactives show at the top dose activity change, negative = inhibition, actives largely listed as inhibitors | hit rate 5.9% among 310,000; further: potency means the concentration at half of the fitted maximal effect; on the % scale 0 is the no-effect control and ±100 the full control effect
#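 Here the parasites carry a stable luciferase gene and grow inside erythrocytes in Albumax-based RPMI medium with compound for one erythrocytic cycle. Activity is scored as loss of luminescent signal.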
# NS1 function inh = inhibitors of influenza NS1 protein function; AID 2326; Potency, µM (doses to about 46.1 µM), for the others: at the highest dose activity, positive = more growth; hit rate 0.4% among 270,000; calls by dose curve; further: potency means the concentration at half of the fitted maximal effect; actives are rising curves; nearly all actives have a fitted effect of over 50% in size
#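 OD600 was taken as the measure of yeast growth restored by compound in an NS1-expressing S. cerevisiae strain. Cells had been washed out of glucose medium and diluted 1:100 into galactose -URA medium, pH 6.0.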
# CHX counter = counter-screen for Shiga toxin inhibitors: cycloheximide protein synthesis inhibition | AID 2314 | max response, % | hit rate 12% among 300,000 | cell reporter, cycloheximide protein synthesis inhibition counterscreen; in the data active means max response mostly above about 13%, no sharp cut-off; inactive means mostly below about 14%; further: read at 38.3 µM for the half of the compounds with a filed dose; 0% is about no effect
# Pf growth 96h = P. falciparum growth inhibition at 96 hours; P. falciparum luciferase reporter growth, 96 h; Potency, µM (titrated, usually from 28.7 µM), for inactives: top-dose activity change, negative = inhibition, most hits filed as inhibitors; hit rate 6.9% among 320,000; further: potency means the concentration at half of the fitted maximal effect; on the % scale 0 is the no-effect control and ±100 the full control effect
#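 P. falciparum expressing integrated firefly luciferase, in erythrocytes at 2% hematocrit, 0.05% parasitemia, incubated with compounds 96 h at 37 C, 5% CO2. Growth inhibition read as loss of luminescence; two-generation exposure targets delayed-death apicoplast inhibitors.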
# SARS PLpro yeast = blocks SARS-CoV papain-like protease in a yeast assay; Potency, µM (highest dose often 32.9 µM), for the others: top-dose activity, positive = growth rescue, hits mostly activators; AID 485353; hit rate 0.19% among 330,000; S. cerevisiae expressing SARS-CoV PLpro, growth rescue; calls by dose curve; further: potency means the concentration at half of the fitted maximal effect; 0% is about no effect; nearly all actives have a fitted effect of over 55% in size
# Shiga inhibitor = inhibitors of Shiga toxin in Vero cells; inhibition, % at 38.7 µM; Vero cells, Shiga toxin protein synthesis inhibition reporter; AID 2315; hit rate 9.2% among 290,000; in the data active means inhibition mostly above about 28%, no sharp cut-off; inactive means mostly below about 43%; further: 0% is about no effect
# Active calls of the source: *; ? = inconclusive; · = no result given; + = active, no number. In the library only some 21% were active in any assay of this set; here they are far more common. Unless noted, the call rests on the fitted dose curve; in most records, active means well fitted inhibition curve with a large enough effect; inconclusive means small, poorly fitted or top-dose-only effect, or another doubt; inactive means no such curve, though single readings can be large or run the other way.
SMILES,Pf growth 48h,NS1 function inh,CHX counter,Pf growth 96h,SARS PLpro yeast,Shiga inhibitor
COC(=O)c1cnn(-c2ccc(C)c(C)c2)c1-n1cccc1,·,-47.7%,20.2*,·,-3.5%,28.8
CCCN(CCC)Cc1c(C(=O)N/N=C/c2c[nH]c3ccccc23)nnn1-c1nonc1N,4.7%,-15.7%,-4.0,9.28µM*,-2.6%,-16.5
CCn1c(COc2ccc(=O)n(-c3ccccc3)n2)nnc1SC,6.2%,·,0.7,-8.4%,-0.6%,-6.8
CN(C)c1ccc(/C=C/C(=O)c2ccccc2)cc1[N+](=O)[O-],105.5%,-11.5%,62.3*,9.28µM*,2.6%,+
O=[N+]([O-])c1cc(Cl)ccc1Oc1ccc(-c2nnco2)cc1,?,·,6.6,?,-3.1%,-6.8
COc1cc(CNCCCN2CCOCC2)c(Br)cc1OCC(=O)Nc1ccccc1C,10.4µM*,9.2%,11.7,?,-0.8%,34.1
CCOc1ccc2ncc(S(=O)(=O)c3ccc(C)cc3)c(N3CCC4(CC3)OCCO4)c2c1,11.7µM*,10.1%,-1.2,7.38µM*,-9.0%,-8.5
CCN(C(=O)CN1C(=O)NC(c2ccccc2)(c2ccccc2)C1=O)c1ccccc1,13.1µM*,12.0%,-3.5,?,-4.2%,-2.7
OCCn1c(CSc2nnc(-c3ccco3)n2-c2ccccc2)nc2ccc(Cl)cc21,11.7µM*,-0.6%,-1.2,·,-0.9%,-8.5
CN1CCCN(C(=O)/C=C/c2ccc(Cl)cc2Cl)CC1,29.7%,·,25.0*,-27.9%,-0.4%,27.6
COc1ccccc1CNC(=O)/C=C/c1ccc(S(=O)(=O)N2CCOCC2)cc1,?,·,-0.2,4.65µM*,0.4%,-10.1
C/C(=N\N=C(N)N)c1cccc([N+](=O)[O-])c1,7.4%,-1.6%,-5.5,?,-6.2%,-1.9
CNc1ccc(/C=C/C(=O)c2ccc(C)cc2)cc1[N+](=O)[O-],9.2%,-3.4%,0.3,11.7µM*,14.3%,10.6
O=C(COC(=O)c1c[nH]c2ccccc12)Nc1ccc([N+](=O)[O-])cc1,-29.0%,·,·,?,5.5%,·
CCc1ccc(NC(=O)C2CCN(S(=O)(=O)c3ccc4c(c3)CC(C)N4C(C)=O)CC2)cc1 (stereo not drawn),?,-34.7%,6.0,?,-4.9%,14.5
CC/C=C/C(=O)N1CC2(CC(c3cccc(NC(=O)COc4ccc(Cl)cc4)c3)=NO2)C[C@H]1C(N)=O (stereo partly drawn),10.4µM*,2.0%,8.3,4.65µM*,2.2%,9.0
CC#CCCCC(=O)Nc1ccccc1C(=O)O,31.8%,7.7%,28.5*,31.2%,0.4%,82.5*
COc1ccc(Nc2nc(OC)nc(OC)n2)cc1,?,-1.8%,8.0,?,0.5%,22.2
O=C(COc1cccc(-n2cnnn2)c1)Nc1ccccc1,16.0%,3.4%,4.3,?,19.0%,0.4
COc1cccc(/C=C/C(=O)OCC(=O)Nc2ccc(N3CCOCC3)cc2)c1OC,25.3%,·,-3.4,-8.0%,-1.3%,-2.3
COc1cnn(-c2ccc(C)cc2)c(=O)c1Cl,87.5%,·,51.7*,75.1%,1.6%,79.1*
COc1ccc(C(=O)NCCCNC(=O)c2ccccn2)cc1,-3.1%,1.1%,-2.8,-5.9%,-0.2%,-0.9
CN(C)CCn1c(=O)n(Cc2ccccc2)c(=O)c2c3c(sc21)CCCCC3,-17.3%,2.4%,2.9,?,1.9%,6.8
O=C(COc1ccccc1)Nc1ccccc1NS(=O)(=O)c1cccs1,-0.3%,-47.6%,-2.4,-2.4%,2.8%,17.5
COc1ccc(N=C2SC(CC(=O)Nc3cccc(Cl)c3)C(=O)N2Cc2ccco2)cc1 (stereo not drawn),?,-28.8%,36.6*,?,-25.4%,15.8*
SMILES,Pf growth 48h,NS1 function inh,CHX counter,Pf growth 96h,SARS PLpro yeast,Shiga inhibitor
COc1ccc(S(=O)(=O)N2CCC(n3cnc4ccccc43)CC2)cc1,-27.1%,-12.2%,-2.3,-57.0%,4.6%,-8.9
O=c1c2ccccc2c(-c2ccccc2)nn1-c1cc(Cl)ccc1[N+](=O)[O-],8.28µM*,15.7%,-2.3,?,1.5%,-48.1
COc1ccc(C(=O)N2CCN(c3nc4cc(C)ccc4cc3C#N)CC2)c(OC)c1,2.08µM*,-39.4%,-2.7,-2.5%,-4.5%,6.5
COC(=O)Cn1ncc2c3ccccc3n(C)c2c1=O,37.6%,-49.2%,24.5*,?,2.2%,43.0*
CCNS(=O)(=O)c1ccc(CCC(=O)NCc2ccc3c(c2)OCO3)cc1,-17.7%,2.9%,-0.2,0.415µM*,0.9%,-3.6
C[C@H](CO)N1C[C@H](C)[C@@H](CN(C)C(=O)Nc2ccc3c(c2)OCO3)Oc2ccc(NC(=O)C3CCCCC3)cc2C1=O,·,·,·,·,7.0%,·
CC1(OC(=O)C2CCCC2)C(=O)C=C2C=C(c3ccsc3)N(C3CC3)C=C2C1=O (stereo not drawn),?,-0.2%,-1.7,?,1.3%,3.9
O=c1cc(O)c2c(=O)n(Cc3ccccc3)c3ccccc3c2o1,8.28µM*,·,1.0,?,-4.4%,-20.0
Brc1csc(C=Nc2ccc3c(c2)OCCOCCOCCOCCO3)c1,14.0%,-0.2%,-0.4,33.9%,6.5%,-10.2
CCCn1c(=O)c2ccccc2n2c(SCCOc3ccc(Cl)cc3)nnc12,26.5%,-6.7%,13.4,27.2%,5.8%,69.8*
CNC(=S)N/N=C/c1ccc(-c2ccc(Cl)c([N+](=O)[O-])c2)o1,?,1.1%,5.2,-26.5%,-1.2%,27.7
COC(=O)[C@]12OC[C@]34C([C@@H](O)[C@@H]1O)[C@]1(C)CC(=O)C(O)=C(C)[C@@H]1C[C@H]3OC(=O)[C@H](O)[C@@H]24 (stereo partly drawn),1.04µM*,4.1%,-11.7,1.04µM*,-4.2%,-12.0
CCOc1ccc(C(CCc2ccccc2)NC(=O)c2ccccc2)cc1OCC (stereo not drawn),4.65µM*,-2.4%,-3.4,·,-6.5%,17.7
COc1ccc(NC(=O)CSc2nnc(C3CC3)n2-c2ccccc2)cc1,?,-3.1%,16.6,?,1.0%,11.2
COc1ccc(NC(=O)C(=O)NCCO)cc1Cl,8.3%,12.1%,1.4,20.3%,-0.6%,14.9
CCCNC(=O)C(Cc1ccc(I)cc1)NC(=O)c1ccc2ccccc2n1 (stereo not drawn),?,·,·,-1.6%,-29.6%,·
CC(=O)Nc1ccc(S(=O)(=O)NCc2ccc3c(c2)cc(C)n3C)cc1,·,11.3%,-6.5,?,-7.2%,-14.0
